# High-throughput results from PubChem.
# eIF4E 4G PPI: eIF4E/eIF4G interaction inhibition in translation initiation | P63073+Q04637 | TR-FRET eIF4E-eIF4GI(517-606) binding, 2 h | inhibition, % at 21.7 µM | 0.37% of 220,000 active | AID 782;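 active = inhibition above about 30%, limit read from the data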;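 note: 0% = full FRET control wells and 100% = background wells lacking eIF4GI fragment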
# 14-3-3 Bad PPI: disrupts binding of bovine 14-3-3 zeta to phospho-Bad peptide. 0.71% of 220,000 active. AID 781. TR-FRET 14-3-3zeta/Dy647-pBad peptide displacement, 1 h. P63103. inhibition, % at 21.7 µM;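 active = inhibition above about 70%, limit read from the data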;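 note: 0% = full 14-3-3 plus peptide FRET controls and 100% = background without 14-3-3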
# MCL1 BIM primary: disrupts human MCL1 binding to BIM-BH3 peptide; AID 2057; GST-MCL1 / FITC-Bim-BH3 fluorescence polarization; 0.68% of 320,000 active; Q07820; inhibition, % at 10.9 µM;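 active = inhibition above the mean inhibition of all tested compounds plus 3 SD, set per campaign, cut at about 40% in these data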;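 note: 0% = DMSO wells and 100% = unlabeled Bim-BH3 peptide control; higher means more loss of mP so more displacement of Bim peptide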
# Mcl-1 Bim block: human Bim-Mcl-1 interaction inhibition. Bead-based flow cytometry, Bim peptide-Mcl-1 binding. inhibition, % at 10 µM. 0.1% of 190,000 active. AID 1009; in the data active = inhibition above about 40%;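 note: 0% = no compound tracer wells and 100% = peptide blocker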
# Mcl1 Noxa PPI: disrupts binding of human Mcl-1 to Noxa peptide | Q07820 | TR-FRET Mcl-1/Noxa peptide binding, 2 h | inhibition, % at 21.7 µM | 1.5% of 220,000 active | AID 1022;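 active = compounds that cut the protein-peptide binding signal by more than 50% relative to plate controls in a single-dose test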;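 note: His-tagged Mcl-1 with rhodamine Noxa BH3 peptide and terbium anti-His antibody; 0% = Mcl-1 plus Noxa peptide wells and 100% = peptide-only wells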
# Mcl1-Bid inh: Mcl-1/Bid interaction inhibition | Q07820 | TR-FRET Mcl-1/Bid-Dy647 peptide binding, 1536-well | inhibition, % at 21.7 µM | 0.97% of 220,000 active | AID 1021;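 active = compounds that cut the binding signal by more than half at the single screening dose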;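 note: His-tagged Mcl-1 with europium anti-His antibody binding Bid BH3 peptide; 0% = Mcl-1 plus peptide wells and 100% = peptide-only wells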
# Starred values were filed as active, the others as inactive; . = not tested or not shown. Sampled rows, rich in hits. Any-hit rate of the full collection: about 2.6%.
SMILES,eIF4E 4G PPI,14-3-3 Bad PPI,MCL1 BIM primary,Mcl-1 Bim block,Mcl1 Noxa PPI,Mcl1-Bid inh
COc1ccc(N(CC(=O)NC2CCCC2)C(=O)CCC(=O)Nc2nc(C)cs2)cc1OC,.,.,-4,.,.,.
CCCCCCCC/C=C\CCCCCCCC(=O)O,-11,16,4,.,63*,-74
COC(=O)CCC(=O)Nc1nccs1,1,-6,1,0,15,-8
COCC(=O)Nc1ccc(N(C)C)cc1,4,-9,5,0,25,-47
CCc1cc(C(=O)N=Nc2c(O)[nH]c3ccc([N+](=O)[O-])cc23)c2ccccc2n1,27,0,38,-1,92*,-48
CCOC(=O)c1sc(N)nc1C(C)(C)C,7,74*,3,0,18,1
COc1ccc(/C=N/Nc2nc(-c3cccnc3)nc3ccccc23)c(OC)c1,11,70*,-4,.,35,54*
CCCC(c1nnnn1Cc1ccccc1)N1CCN(c2ccccc2OC)CC1 (configuration not stated),11,84*,-3,-5,21,0
O=C(COc1ccc(Br)cc1)Nc1nc(-c2cccnc2)cs1,-1,-2,1,.,22,-22
O=C(CN1CCc2ccccc21)NCc1ccc2c(c1)OCO2,1,-2,-2,-5,-1,-41
COc1ccc(S(=O)(=O)Nc2ccc(O)c3ccccc23)cc1,3,2,9,-10,66*,-7
C=CCOc1ccc(Br)cc1CNCCCN1CCOCC1,13,12,7,-3,57*,33
O=C(O)CN1C(=O)C(=O)N(Cc2ccc(Cl)c(Cl)c2)C1=O,.,.,-4,.,.,.
Cc1ccc(NCc2nc3ccccc3n2C)cc1,1,-3,-1,1,18,-49
Cc1cc(C)n2nc(C)c(Br)c2n1,0,1,7,1,3,-12
COc1cccc(NC(=O)c2ccncc2)c1,-2,-2,7,9,-12,-41
C/C=C\C=C/C(=O)Nc1cccc(C2=NOC3(C2)C[C@@H](C(N)=O)N(C(=O)/C=C/C=C\C)C3)c1 (some centres not stated),9,-1,19,.,54*,-45
C/C=C(/C)C(=O)Nc1cccc(C2=NOC3(C2)C[C@H](C(N)=O)N(C(=O)c2ccc(Cl)cc2)C3)c1 (some centres not stated),-5,-5,12,.,9,-24
CC(C(=O)Nc1ccc([N+](=O)[O-])cc1)N1CCN(C/C=C/c2ccccc2)CC1 (configuration not stated),0,-10,0,41*,12,-26
CCOC(CNC(=O)C(=O)Nc1cc2c3c(c1)CCC(=O)N3CCC2)OCC,.,.,9,.,.,.
Clc1ccccc1N/N=C/c1ccc2c(c1)OCO2,6,0,11,0,21,-3
CCCc1cc(=O)[nH]c(SCC(=O)N(CC)c2c(N)n(Cc3ccccc3)c(=O)[nH]c2=O)n1,.,.,-7,.,.,.
COC(Cc1n[nH]c(=S)n1-c1ccccc1)OC,5,76*,0,-6,9,1
CSc1ccc(/C=C/C(=O)OCC(=O)c2ccc[nH]2)cc1,.,.,1,.,.,.
CCn1c(SCC(=O)NC(=O)NCc2ccco2)nc2sc(C)c(C)c2c1=O,5,3,26,-1,55*,-6
SMILES,eIF4E 4G PPI,14-3-3 Bad PPI,MCL1 BIM primary,Mcl-1 Bim block,Mcl1 Noxa PPI,Mcl1-Bid inh
O=C(O)c1cc(-c2ccc(/C=C3/SC(=S)N(Cc4ccccc4)C3=O)o2)ccc1Cl,62*,100*,.,16,85*,101*
Cc1occc1C(=O)NNC(=S)NCc1ccc(Cl)cc1,-1,-18,10,-1,13,-28
CCOC(=O)c1c(C)oc2c1c1c(c3ccccc32)OCN(Cc2cccnc2)C1,4,0,.,1,71*,9
CC(=O)Nc1ccc(NC(=O)CSc2nnc(C3CC3)n2C)cc1,-5,3,2,4,14,3
O=C(NC(=S)Nc1ccc(NC(=O)c2ccccc2)cc1)c1ccc(F)cc1,.,.,9,.,.,.
COc1cccc(N2[C@@H](CC(C)=O)c3cc(C(F)(F)F)ccc3S2(=O)=O)c1,.,.,-2,.,.,.
NCCNC[C@@H]1COC2(CCCCCCCCCCC2)O1,2,14,-2,.,24,59*
Cc1cc2nc(-c3cccnc3SCC(=O)NCc3ccco3)[nH]c2cc1C,9,-8,25,0,73*,-33
COc1cc2c(cc1NC(=O)CSc1nccn1C)oc1ccccc12,7,-15,-3,0,57*,-3
Cc1nc(NC(=O)c2ccccc2)sc1-c1csc(Nc2ccc(C(=O)O)cc2)n1,35*,75*,.,.,90*,91*
Cn1c(=O)c2[nH]c(CN(Cc3ccccc3)Cc3ccccc3)nc2n(C)c1=O,-4,15,-2,2,-18,-7
N#Cc1ccc(OCC(=O)OCC(=O)Nc2sccc2C(N)=O)cc1,.,.,5,.,.,.
Cc1nc(COC(=O)c2cc(O)c3ccccc3c2O)cs1,20,57,.,0,104*,94*
O=C(NC1CC1)c1cc(-c2ccco2)nc2ccccc12,57*,83*,.,.,105*,39
CCC1CSC(Nc2ccc(C(=O)/C=C/c3cccc(C)c3)cc2)=N1 (configuration not stated),0,3,-9,0,85*,26
CC1CCCCN1C(=O)COC(=O)c1ccc(=O)n(Cc2ccccc2)n1 (configuration not stated),.,.,6,.,.,.
Cc1nc2ccccc2[nH]c1=O,1,7,8,.,12,59*
CCOC(=O)C1CCN(C(=O)c2cc(S(=O)(=O)N3CCOCC3)c(Cl)cc2Cl)CC1,1,-9,9,-6,-7,95*
CCc1[nH]nc(C(=O)N2CCCC(N3CCN(c4ccccc4C)CC3)C2)c1C (configuration not stated),.,.,0,.,.,.
O=C(Cn1sc2ccccc2c1=O)NC12CC3CC(CC(C3)C1)C2,41*,44,39,-15,53*,32
CC1(OC(=O)c2ccco2)C(=O)C=C2C=C(c3ccsc3)OC=C2C1=O (configuration not stated),.,.,31,.,.,.
CCCCc1ccc(NC(=S)NCc2ccc(OC)cc2)cc1,0,-9,3,2,6,-40
Cc1ccccc1-n1nnnc1SCC(=O)c1c(N)n(C)c(=O)n(C)c1=O,1,-6,-12,.,54*,-40
